Several values for one entry are separate records, joined by “and”; a condition that tells them apart may be missing. Equal values may be shown once. Records with an inconclusive call do not appear. Activity calls are given as the source filed them.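 Rule for the calls, unless noted: active = normalized viability below 100% at a tested concentration; inactive = the rest.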
How the values were obtained:
[1] = viability loss in pontine glioma line – cell-based, SU-DIPG-XVII, MIPE5.0, CellTiter-Glo, qHTS, dose response (AID 1347060; cut-off not given, nearly all actives have AC50 up to about 26 µM;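 for AC50: cells exposed to compound for 48 hours before viability readout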); settings: CellTiter-Glo ATP luminescence
[2] = viability loss in pontine glioma line – cell-based, SU-DIPG-XIII, MIPE5.0, CellTiter-Glo, qHTS, dose response (AID 1347064; cut-off not given, nearly all actives have AC50 up to about 23 µM;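 for AC50: cells exposed to compound for 48 hours before the viability read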); settings: CellTiter-Glo ATP luminescence
[3] = viability loss in pontine glioma line – cell-based, SU-DIPG-XXV, MIPE5.0, CellTiter-Glo, qHTS, dose response (AID 1347065; cut-off not given, nearly all actives have AC50 up to about 26 µM;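 note: cells exposed to compound for 48 hours before ATP readout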); settings: CellTiter-Glo ATP luminescence
[4] = JHH-DIPG-1 glioma cell viability, MIPE5.0 library, CellTiter-Glo luminescence, qHTS (AID 1347067; cut-off not given, nearly all actives have AC50 up to about 26 µM;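 note: cells exposed to compound for 48 hours before readout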); settings: JHH-DIPG-1 glioma viability, CellTiter-Glo ATP luminescence
[5] = growth inhibition of DIPG cells – cell-based, MIPE5.0 library, qHTS (AID 1347068; cut-off not given, nearly all actives have IC50 up to about 30 µM;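 for IC50: cells exposed to compound for 48 hours before viability readout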); settings: SU-DIPG-XXV viability
[6] = viability loss with induced miR-34 in A549 – imaging, A549 dox-inducible miR-34, nuclei and caspase counts, primary screen (AID 1347080;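 active = compounds whose cell count with miR-34 switched on is under 0.7 times the count with it off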); settings: A549 miR-34 inducible, Hoechst nuclei count, 48 h
[7] = MELAS cybrid and Rieske KO viability enhancers – cell-based, MELAS cybrids, Rieske KO mouse fibroblasts, CellTiter-Glo, primary screen (AID 1508586;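 active = mean z-score across replicates of 1.96 or higher in either the MELAS or the Rieske mutant cell line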;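 note: z relative to plate mean and SD of compound and empty wells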); settings: low glucose
[8] = drug combination growth inhibition, ovarian cancer – cell-based, oncology-focused library, rucaparib conditional, profiling panel (AID 1508598); settings: patient-derived ovarian cancer cells, CellTiter-Glo viability, 144 h, stronger effect = lower value
[9] = stronger effect = lower value, cell number ratio, induced over uninduced
[10] = measured here: relative caspase fold change +Dox/-Dox
[11] = measured here: total cells with miR-34 induction, stronger effect = lower value
[12] = measured here: total cells without miR-34 induction
[13] = MELAS cybrid survival, CellTiter-Glo 48 h, stronger effect = higher value
[14] = Rieske KO mouse fibroblast survival, CellTiter-Glo 72 h

With CCC(=O)Nc1cccc(Oc2nc(Nc3ccc(N4CCN(C)CC4)cc3OC)ncc2Cl)c1 the AC50 [1] was 9.34 µM (active), the AC50 [2] was 10.5 µM (active) and the AC50 [3] was 7.42 µM (active). The AC50 [4] was 18.6 µM (active), the outcome [5] was “inactive” and the fold change [6, 9] was 0.756 (inactive). The fold change [6, 10] was 0.553, the cell count [6, 11] was 3260 and the cell count [6, 12] was 4310. For the same compound, the z-score [7, 13] was -0.403 (inactive) and the z-score [7, 14] was 0.64.
In the case of CCN1CCN(Cc2ccc(Nc3ncc(F)c(-c4cc(F)c5nc(C)n(C(C)C)c5c4)n3)nc2)CC1, the AC50 [1] is reported as 5.9 µM (active), the AC50 [2] is reported as 7.42 µM (active) and the AC50 [3] is reported as 6.61 µM (active). For the same compound, the AC50 [4] was 8.33 µM (active), the IC50 [5] was 23.5 µM (active) and the fold change [6, 9] was 0.908 (inactive). For the same compound, the fold change [6, 10] was 0.558, the cell count [6, 11] was 2650 and the cell count [6, 12] was 2920. For the same compound, the z-score [7, 13] was 5.9 (active) and the z-score [7, 14] was -5.11.
For COc1cc(Nc2ncc(F)c(Nc3ccc4c(n3)NC(=O)C(C)(C)O4)n2)cc(OC)c1OC, the AC50 [1] was 1.18 µM (active), the AC50 [2] was 1.86 µM (active) and the AC50 [3] was 1.32 µM (active). The AC50 [4] was 5.9 µM (active), the fold change [6, 9] was 1.02 (inactive) and 1.15 (inactive) and the fold change [6, 10] was 0.841 and 0.707. For the same compound, the cell count [6, 11] was 1550 and 1090, the cell count [6, 12] was 1520 and 950 and the z-score [7, 13] was -0.458 (inactive) and -0.514 (inactive). For the same compound, the z-score [7, 14] was 0.0101 and 0.0182, the viability ([8]; at 0.000305 µM, OCI-C5x cells, with rucaparib 10 µM, 100% = cells with rucaparib alone) was 109% (inactive) and the viability ([8]; at 0.000305 µM, OCI-C5x cells, without rucaparib) was 101% (inactive). The viability ([8]; at 0.000305 µM, OCI-P5x cells, with rucaparib 20 µM, 100% = cells with rucaparib alone) was 83% (active), the viability ([8]; at 0.000305 µM, OCI-P5x cells, without rucaparib) was 96.3% (active) and the viability ([8]; at 0.00122 µM, OCI-C5x cells, with rucaparib 10 µM, 100% = cells with rucaparib alone) was 111% (inactive). The viability ([8]; at 0.00122 µM, OCI-C5x cells, without rucaparib) was 109% (inactive), the viability ([8]; at 0.00122 µM, OCI-P5x cells, with rucaparib 20 µM, 100% = cells with rucaparib alone) was 82.7% (active) and the viability ([8]; at 0.00122 µM, OCI-P5x cells, without rucaparib) was 86.9% (active). For the same compound, the viability ([8]; at 0.00488 µM, OCI-C5x cells, with rucaparib 10 µM, 100% = cells with rucaparib alone) was 111% (inactive), the viability ([8]; at 0.00488 µM, OCI-C5x cells, without rucaparib) was 111% (inactive) and the viability ([8]; at 0.00488 µM, OCI-P5x cells, with rucaparib 20 µM, 100% = cells with rucaparib alone) was 78.5% (active). For the same compound, the viability ([8]; at 0.00488 µM, OCI-P5x cells, without rucaparib) was 95.2% (active), the viability ([8]; at 0.0195 µM, OCI-C5x cells, with rucaparib 10 µM, 100% = cells with rucaparib alone) was 118% (inactive) and the viability ([8]; at 0.0195 µM, OCI-C5x cells, without rucaparib) was 112% (inactive). The viability ([8]; at 0.0195 µM, OCI-P5x cells, with rucaparib 20 µM, 100% = cells with rucaparib alone) was 70.2% (active), the viability ([8]; at 0.0195 µM, OCI-P5x cells, without rucaparib) was 74.2% (active) and the viability ([8]; at 0.0781 µM, OCI-C5x cells, with rucaparib 10 µM, 100% = cells with rucaparib alone) was 107% (inactive). The viability ([8]; at 0.0781 µM, OCI-C5x cells, without rucaparib) was 114% (inactive), the viability ([8]; at 0.0781 µM, OCI-P5x cells, with rucaparib 20 µM, 100% = cells with rucaparib alone) was 59.3% (active) and the viability ([8]; at 0.0781 µM, OCI-P5x cells, without rucaparib) was 55% (active). For the same compound, the viability ([8]; at 0.313 µM, OCI-C5x cells, with rucaparib 10 µM, 100% = cells with rucaparib alone) was 112% (inactive), the viability ([8]; at 0.313 µM, OCI-C5x cells, without rucaparib) was 126% (inactive) and the viability ([8]; at 0.313 µM, OCI-P5x cells, with rucaparib 20 µM, 100% = cells with rucaparib alone) was 46.3% (active). For the same compound, the viability ([8]; at 0.313 µM, OCI-P5x cells, without rucaparib) was 50% (active), the viability ([8]; at 1.25 µM, OCI-C5x cells, with rucaparib 10 µM, 100% = cells with rucaparib alone) was 116% (inactive) and the viability ([8]; at 1.25 µM, OCI-C5x cells, without rucaparib) was 127% (inactive). For the same compound, the viability ([8]; at 1.25 µM, OCI-P5x cells, with rucaparib 20 µM, 100% = cells with rucaparib alone) was 81.5% (active), the viability ([8]; at 1.25 µM, OCI-P5x cells, without rucaparib) was 99.3% (active) and the viability ([8]; at 5 µM, OCI-C5x cells, with rucaparib 10 µM, 100% = cells with rucaparib alone) was 122% (inactive). For the same compound, the viability ([8]; at 5 µM, OCI-C5x cells, without rucaparib) was 151% (inactive), the viability ([8]; at 5 µM, OCI-P5x cells, with rucaparib 20 µM, 100% = cells with rucaparib alone) was 79% (active) and the viability ([8]; at 5 µM, OCI-P5x cells, without rucaparib) was 96.9% (active).
With C=CC(=O)Nc1ccc2ncnc(Nc3cccc(Br)c3)c2c1 the AC50 [1] was 10.5 µM (active), the AC50 [2] was 18.6 µM (active) and the AC50 [3] was 9.34 µM (active). For the same compound, the AC50 [4] was 13.2 µM (active), the IC50 [5] was 4.68 µM (active) and the fold change [6, 9] was 0.91 (inactive). It also gave a fold change [6, 10] of 0.865, a cell count [6, 11] of 3490 and a cell count [6, 12] of 3830. The z-score [7, 13] was -0.254 (inactive) and the z-score [7, 14] was -0.0488.
For Cc1nc(-c2cn3c(n2)-c2ccc(-c4cnn(C(C)(C)C(N)=O)c4)cc2OCC3)n(C(C)C)n1, the AC50 [1] was 0.525 µM (active), the AC50 [2] was 0.295 µM (active) and the AC50 [3] was 0.105 µM (active). The IC50 [5] was 1.66 µM (active).
In the case of C/C(=N\NC(=O)c1cccc(S(=O)(=O)N2CCOCC2)c1)c1cc(Cl)ccc1O, the AC50 [1] is reported as 18.6 µM (active), the AC50 [2] is reported as 9.34 µM (active) and the AC50 [3] is reported as 16.6 µM (active). The outcome [5] was “inactive”.
For Cc1ccc(-c2nc(N)nc3c2nnn3Cc2cccc(CO[C@H]3CCOC3)n2)o1, the outcome [1] was “inactive”, the outcome [2] was “inactive” and the outcome [3] was “inactive”. For the same compound, the outcome [5] was “inactive”.
With Cc1[nH]c2ccc(F)cc2c1-c1nc2c3cccnc3c3ncccc3c2[nH]1 the AC50 [1] was 6.79 µM (active), the AC50 [2] was 1.35 µM (active) and the AC50 [3] was 1.91 µM (active). The IC50 [5] was 2.7 µM (active).
For CC(=NNC(=O)c1cccc(S(=O)(=O)N2CCOCC2)c1)c1cc(Cl)ccc1O, the AC50 [1] was 8.33 µM (active), the AC50 [2] was 6.61 µM (active) and the AC50 [3] was 5.9 µM (active). For the same compound, the outcome [5] was “inactive”.
For O=C(NOCC(O)CO)c1ccc(F)c(F)c1Nc1ccc(I)cc1F (configuration not stated), the AC50 [1] was 0.417 µM (active), the AC50 [2] was 0.525 µM (active) and the AC50 [3] was 0.934 µM (active). The AC50 [4] was 0.166 µM (active), the fold change [6, 9] was 1.1 (inactive) and the fold change [6, 10] was 0.559. The cell count [6, 11] was 2790, the cell count [6, 12] was 2520 and the z-score [7, 13] was -0.718 (inactive). For the same compound, the z-score [7, 14] was -0.702.
With COc1cc([C@@H](CC(=O)O)c2ccc(C)c(CN3C[C@@H](C)Oc4ccccc4S3(=O)=O)c2)cc2nnn(C)c12 the outcome [1] was “inactive”, the outcome [2] was “inactive” and the outcome [3] was “inactive”. For the same compound, the outcome [5] was “inactive”.
With C[C@@H](c1ccc2nccn2c1)n1nnc2ncc(-c3cnn(C)c3)nc21 the outcome [1] was “inactive”, the outcome [2] was “inactive” and the outcome [3] was “inactive”. For the same compound, the outcome [5] was “inactive”.
In the case of CNC(=O)c1cccc2cc(Oc3ccnc4cc(OCC5(N)CC5)c(OC)cc34)ccc12, the AC50 [1] is reported as 1.48 µM (active), the AC50 [2] is reported as 1.32 µM (active) and the AC50 [3] is reported as 1.86 µM (active). For the same compound, the IC50 [5] was 7.42 µM (active).

Reference: PubChem BioAssay
